Values joined by “and” are separate entries in the source; they are usually repeats but may differ in a detail not shown here. Equal entries are not always repeated. Records with an inconclusive call do not appear. Some compounds were tested as several samples or in several runs, with calls that do not always agree. Active and inactive are the calls of the source. The call rests on the fitted dose curve; in most records, active means well fitted curve in the direction sought with a large enough effect in the repeat runs; inconclusive means weak or mixed curves; inactive means no such curve, though single readings can be large; an effect the other way counts as inactive or inconclusive.

Our source for the Potency, max activation and outcome values is PubChem BioAssay (Tox21).

The nature of assay [1]: Human pregnane X receptor (PXR) small molecule agonists, qHTS cell viability counter screen (AID 1346977). Further: nearly all actives have a fitted effect of over 50% in size. A digest of the protocol:
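After a 5hr pre-incubation, PXR-Luc HepG2 cells received compounds plus positive control in DMSO and were kept 24hr at 37C. Cell viability was quantified by fluorescence from CellTiter-Fluor added for the final hour.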

Assay [2] is described as follows: Caspase-3/7 induction in HepG2 cells by small molecules, qHTS assay (AID 1346978). Further: nearly all actives have a fitted effect of over 15% in size. A digest of the protocol: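 Wild-type HepG2 cells, 2,000/well, settled 5 hr at 37 C and 5% CO2, then compound-treated for 17 hr; caspase-3/7 activity read by luminescent Caspase-Glo 3/7 after 30 min at room temperature.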
(qHTS replaces the single test concentration by a dilution series.)

A short description of assay [3]: Caspase-3/7 induction in CHO-K1 cells by small molecules, qHTS cell viability counter screen (AID 1346979). Further: nearly all actives have a fitted effect of over 35% in size. Further: potency means the concentration at half of the fitted maximal effect. A digest of the protocol: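 Multiplexed with Caspase-Glo 3/7 in CHO-K1 cells, this counter screen added CellTiter-Fluor after 16hr of compound exposure and recorded fluorescence 1hr later.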
The nature of assay [4]: Caspase-3/7 induction in CHO-K1 cells by small molecules, qHTS assay (AID 1346980). Further: nearly all actives have a fitted effect of over 15% in size. The essentials:
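Wild-type CHO-K1 cells exposed to compounds for 17hr at 37 C, 5% CO2. Caspase-3/7 activity then measured by Caspase-Glo 3/7 luminescence after 30min at room temperature.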

Assay [5] is described as follows: Caspase-3/7 induction in HepG2 cells by small molecules, qHTS cell viability counter screen (AID 1346981). Further: series mostly up to about 92 µM; nearly all actives have a fitted effect of over 30% in size. A digest of the protocol: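 Cell viability is measured as a cytotoxicity counter screen alongside the Caspase-Glo 3/7 readout in identical wells. Wild-type HepG2 cells are treated with test compounds for 16 hr at 37 C before CellTiter-Fluor addition and a 1-hr incubation.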

In assay [6] the target is Nuclear receptor subfamily 1 group I member 2 (Homo sapiens) (UniProt O75469). The assay can be described thus: Human pregnane X receptor (PXR) small molecule agonists, qHTS assay (AID 1346982). Further: nearly all actives have a fitted effect of over 35% in size. Further: potency means the concentration at half of the fitted maximal effect. The essentials: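 Cells: HepG2 stably carrying PXR-Luc. Medium held 5% charcoal-stripped FBS. Compounds in DMSO added after 5 hr plating, incubated 24 hr, then luminescence quantified with ONE-Glo.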

For assay [7], the target named is Cytochrome P450 2D6 (Homo sapiens) (UniProt P10635). The assay can be described thus: Cytochrome P450 Family 2 Subfamily D Member 6 (CYP2D6) small molecule antagonists: luciferase reporter qHTS assay (AID 1671196). Further: nearly all actives have a fitted effect of over 50% in size. Further: potency means the concentration at half of the fitted maximal effect. The essentials: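 Enzyme and proluciferin substrate were first combined with test chemical for 10 min at room temperature. Adding NADPH regeneration solution started a 1 h reaction, stopped with luciferin detection reagent and read by luminescence 20 min later.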

For assay [8], the target named is Cytochrome P450 2C19 (Homo sapiens) (UniProt P33261). Briefly: Cytochrome P450 Family 2 Subfamily C Member 19 (CYP2C19) small molecule antagonists: luciferase reporter qHTS assay (AID 1671197). Further: nearly all actives have a fitted effect of over 65% in size. Further: potency means the concentration at half of the fitted maximal effect. The essentials:
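Light output is proportional to CYP2C19 activity: proluciferin substrate is converted to luciferin, then detected by a luciferin detection reagent that also stops the 1 h, 37C NADPH-driven reaction. Ketoconazole serves as positive control.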
A general note: A reporter such as luciferase makes a cellular process visible.

For assay [9], the target named is Cytochrome P450 2C9 (Homo sapiens) (UniProt P11712). Briefly: Cytochrome P450 Family 2 Subfamily C Member 9 (CYP2C9) small molecule antagonists: luciferase reporter qHTS assay (AID 1671198). Further: nearly all actives have a fitted effect of over 50% in size. Further: potency means the concentration at half of the fitted maximal effect. The essentials:
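P450-Glo proluciferin substrate with CYP2C9 enzyme; 10 min RT preincubation, then NADPH regeneration 1 h at 37C; luciferin detection reagent 20 min RT, luminescence in relative luminescence units.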

Assay [10] deals with Cytochrome P450 1A2 (Homo sapiens) (UniProt P05177). Briefly: Cytochrome P450 Family 1 Subfamily A Member 2 (CYP1A2) small molecule antagonists: luciferase reporter qHTS assay (AID 1671199). Further: nearly all actives have a fitted effect of over 50% in size. Further: potency means the concentration at half of the fitted maximal effect. The essentials:
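Compounds were incubated with CYP1A2 and a luminogenic proluciferin substrate for 10 min at room temperature before the reaction was started with NADPH regeneration solution. After 1 h, detection reagent was added and light output, proportional to CYP activity, was recorded.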

Assay [11] deals with Voltage-gated inwardly rectifying potassium channel KCNH2 (Homo sapiens) (UniProt Q12809). The assay can be described thus: Human Ether-a-go-go-Related Gene (hERG) channel small molecule antagonists: fluorescence cell-based qHTS assay (AID 1671200). The essentials:
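Cell line hERG-U2OS; dye FluxOR II, 1 h RT dark; Tl+ stimulus; ex 480/em 540 nm, read each second for 2 min.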
In general terms: hERG is a cardiac potassium channel; its block is linked to QT prolongation.

The target of assay [12] is Cytochrome P450 3A4 (Homo sapiens) (UniProt P08684). The assay can be described thus: Cytochrome P450 Family 3 Subfamily A Member 4 (CYP3A4) small molecule antagonists: luciferase reporter qHTS assay (AID 1671201). Further: nearly all actives have a fitted effect of over 50% in size. Further: potency means the concentration at half of the fitted maximal effect. The essentials:
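Room-temperature assay throughout: 10 min compound–enzyme/substrate preincubation, 1 h reaction after NADPH regeneration solution, 20 min detection. Luciferin formed from proluciferin substrate is quantified by luminescence.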

For assay [13], the target named is Nuclear receptor subfamily 1 group I member 2 (Rattus norvegicus) (UniProt Q9R1A7). The assay can be described thus: Rat pregnane X receptor (rPXR) activation by small molecules, qHTS assay (AID 1346983). Further: nearly all actives have a fitted effect of over 20% in size. As to conditions: rPXR luciferase reporter cells, One-Glo luminescence, 24 h; stronger effect = higher value. A digest of the protocol:
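Cell-based rPXR activation assay: rPXR cells, 2,000 per well, rested 5hr at 37 C, then exposed to compounds in DMSO for 24 hr at 37 C. Luciferase activity read by One-Glo luminescence after 30 min at room temperature.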

Assay [14] has as its target Nuclear receptor subfamily 1 group I member 2 (Homo sapiens) (UniProt O75469). Briefly: CYP3A4 induction through human pregnane X receptor (PXR) by small molecules, qHTS assay (AID 1346984). Further: nearly all actives have a fitted effect of over 40% in size. A digest of the protocol:
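Quantitative HTS in DPX-2 cells, i.e. HepG2 transfected with PXR response element and CYP3A4-promoter luciferase. Compounds in DMSO incubated 24hr at 37C; then P450-Glo CYP3A4 substrate, 3uM final, 3hr; One-Glo luminescence.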

The target is the same in assay [15]. The assay can be described thus: Human pregnane X receptor (PXR) activation by small molecules, qHTS assay (AID 1346985). Further: nearly all actives have a fitted effect of over 40% in size. A digest of the protocol:
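DPX-2 cells (HepG2 co-transfected with a PXR response element and a CYP3A4-promoter luciferase construct) were seeded at 2,000 per well, rested 5 hr at 37C, then exposed to DMSO-dissolved compounds for 24 hr. Activation was read as luciferase luminescence.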
On the % scale 0 is the no-effect control and ±100 the full control effect.

Sequence of Nuclear receptor subfamily 1 group I member 2 (Homo sapiens) (O75469 whole entry, looked up): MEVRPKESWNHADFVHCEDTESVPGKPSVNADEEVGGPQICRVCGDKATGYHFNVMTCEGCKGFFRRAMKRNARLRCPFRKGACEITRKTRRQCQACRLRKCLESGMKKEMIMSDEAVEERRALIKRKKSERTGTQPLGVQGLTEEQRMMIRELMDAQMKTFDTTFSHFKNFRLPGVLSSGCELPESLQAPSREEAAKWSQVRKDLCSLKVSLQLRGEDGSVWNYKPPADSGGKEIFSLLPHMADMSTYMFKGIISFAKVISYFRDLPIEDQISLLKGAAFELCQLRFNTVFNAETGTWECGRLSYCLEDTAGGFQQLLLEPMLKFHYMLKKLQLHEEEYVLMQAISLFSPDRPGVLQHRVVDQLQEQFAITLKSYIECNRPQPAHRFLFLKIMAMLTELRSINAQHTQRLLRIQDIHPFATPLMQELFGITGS
Sequence of Cytochrome P450 2D6 (Homo sapiens) (P10635 whole entry, looked up): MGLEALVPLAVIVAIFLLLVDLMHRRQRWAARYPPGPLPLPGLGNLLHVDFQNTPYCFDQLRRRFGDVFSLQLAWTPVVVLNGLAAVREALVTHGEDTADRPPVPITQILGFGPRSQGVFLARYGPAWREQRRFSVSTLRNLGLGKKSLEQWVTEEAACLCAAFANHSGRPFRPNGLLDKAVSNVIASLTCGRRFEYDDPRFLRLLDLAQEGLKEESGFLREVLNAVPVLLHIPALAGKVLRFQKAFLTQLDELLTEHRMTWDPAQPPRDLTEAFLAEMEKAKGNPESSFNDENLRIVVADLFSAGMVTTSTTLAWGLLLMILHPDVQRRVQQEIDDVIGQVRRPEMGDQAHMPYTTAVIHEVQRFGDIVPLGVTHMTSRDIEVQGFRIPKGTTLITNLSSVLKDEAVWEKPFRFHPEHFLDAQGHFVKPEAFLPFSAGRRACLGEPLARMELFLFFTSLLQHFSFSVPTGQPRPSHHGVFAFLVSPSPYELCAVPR
Sequence of Cytochrome P450 3A4 (Homo sapiens) (P08684 whole entry, looked up): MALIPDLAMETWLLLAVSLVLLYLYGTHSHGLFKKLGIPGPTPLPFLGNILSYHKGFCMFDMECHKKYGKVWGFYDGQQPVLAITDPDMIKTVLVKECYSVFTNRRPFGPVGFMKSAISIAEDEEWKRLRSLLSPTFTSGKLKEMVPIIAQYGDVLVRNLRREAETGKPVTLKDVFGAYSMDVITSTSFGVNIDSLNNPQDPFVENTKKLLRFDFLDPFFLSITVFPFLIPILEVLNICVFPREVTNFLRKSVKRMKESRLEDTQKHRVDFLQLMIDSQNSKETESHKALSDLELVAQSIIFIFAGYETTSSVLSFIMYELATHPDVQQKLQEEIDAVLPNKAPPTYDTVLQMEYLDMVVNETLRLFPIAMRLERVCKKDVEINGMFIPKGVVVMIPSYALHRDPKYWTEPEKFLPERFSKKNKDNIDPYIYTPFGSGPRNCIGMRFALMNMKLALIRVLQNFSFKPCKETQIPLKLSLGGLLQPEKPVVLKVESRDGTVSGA
Sequence of Voltage-gated inwardly rectifying potassium channel KCNH2 (Homo sapiens) (Q12809 whole entry, looked up): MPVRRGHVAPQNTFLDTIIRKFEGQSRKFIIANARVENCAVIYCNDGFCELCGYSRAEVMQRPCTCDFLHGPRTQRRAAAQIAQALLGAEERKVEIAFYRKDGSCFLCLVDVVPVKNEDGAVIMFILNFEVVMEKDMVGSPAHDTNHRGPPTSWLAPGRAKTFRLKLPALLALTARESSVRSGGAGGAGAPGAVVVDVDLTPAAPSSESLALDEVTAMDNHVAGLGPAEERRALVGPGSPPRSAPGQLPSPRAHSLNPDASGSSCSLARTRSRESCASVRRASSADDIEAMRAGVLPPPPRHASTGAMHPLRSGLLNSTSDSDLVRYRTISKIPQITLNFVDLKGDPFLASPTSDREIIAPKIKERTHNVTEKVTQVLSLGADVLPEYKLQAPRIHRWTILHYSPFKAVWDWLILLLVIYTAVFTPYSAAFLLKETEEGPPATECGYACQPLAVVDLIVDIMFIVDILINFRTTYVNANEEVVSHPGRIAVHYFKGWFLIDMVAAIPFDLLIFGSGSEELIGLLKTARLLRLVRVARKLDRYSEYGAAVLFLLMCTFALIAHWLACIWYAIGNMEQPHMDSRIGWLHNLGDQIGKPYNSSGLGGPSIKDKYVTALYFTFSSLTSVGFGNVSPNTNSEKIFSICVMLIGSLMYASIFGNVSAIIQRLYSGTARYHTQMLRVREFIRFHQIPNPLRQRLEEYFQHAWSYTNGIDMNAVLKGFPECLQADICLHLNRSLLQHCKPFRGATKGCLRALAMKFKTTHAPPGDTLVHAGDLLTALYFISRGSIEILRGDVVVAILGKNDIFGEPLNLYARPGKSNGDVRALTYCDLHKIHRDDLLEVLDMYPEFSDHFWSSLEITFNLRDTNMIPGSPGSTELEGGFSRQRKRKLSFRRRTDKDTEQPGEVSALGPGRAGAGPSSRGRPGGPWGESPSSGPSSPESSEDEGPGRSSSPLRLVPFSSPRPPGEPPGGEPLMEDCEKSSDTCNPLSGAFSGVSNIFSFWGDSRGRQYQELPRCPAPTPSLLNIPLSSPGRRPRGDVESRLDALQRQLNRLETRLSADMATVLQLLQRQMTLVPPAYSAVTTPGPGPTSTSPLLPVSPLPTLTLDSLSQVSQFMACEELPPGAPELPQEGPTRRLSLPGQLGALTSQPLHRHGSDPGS
Sequence of Cytochrome P450 1A2 (Homo sapiens) (P05177 whole entry, looked up): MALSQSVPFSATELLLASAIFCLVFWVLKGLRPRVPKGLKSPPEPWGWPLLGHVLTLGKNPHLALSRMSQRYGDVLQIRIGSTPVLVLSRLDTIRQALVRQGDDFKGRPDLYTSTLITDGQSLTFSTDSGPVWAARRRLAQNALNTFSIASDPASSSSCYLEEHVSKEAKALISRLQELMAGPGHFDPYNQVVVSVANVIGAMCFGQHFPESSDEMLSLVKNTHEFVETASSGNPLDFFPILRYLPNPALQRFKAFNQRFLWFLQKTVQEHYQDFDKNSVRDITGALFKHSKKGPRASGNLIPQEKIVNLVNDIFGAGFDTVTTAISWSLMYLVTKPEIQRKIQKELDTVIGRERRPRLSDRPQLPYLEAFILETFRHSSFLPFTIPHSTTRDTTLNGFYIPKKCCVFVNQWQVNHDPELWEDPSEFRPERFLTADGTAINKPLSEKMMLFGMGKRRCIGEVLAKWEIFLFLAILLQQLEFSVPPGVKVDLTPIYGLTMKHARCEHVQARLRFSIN
Sequence of Cytochrome P450 2C19 (Homo sapiens) (P33261 whole entry, looked up): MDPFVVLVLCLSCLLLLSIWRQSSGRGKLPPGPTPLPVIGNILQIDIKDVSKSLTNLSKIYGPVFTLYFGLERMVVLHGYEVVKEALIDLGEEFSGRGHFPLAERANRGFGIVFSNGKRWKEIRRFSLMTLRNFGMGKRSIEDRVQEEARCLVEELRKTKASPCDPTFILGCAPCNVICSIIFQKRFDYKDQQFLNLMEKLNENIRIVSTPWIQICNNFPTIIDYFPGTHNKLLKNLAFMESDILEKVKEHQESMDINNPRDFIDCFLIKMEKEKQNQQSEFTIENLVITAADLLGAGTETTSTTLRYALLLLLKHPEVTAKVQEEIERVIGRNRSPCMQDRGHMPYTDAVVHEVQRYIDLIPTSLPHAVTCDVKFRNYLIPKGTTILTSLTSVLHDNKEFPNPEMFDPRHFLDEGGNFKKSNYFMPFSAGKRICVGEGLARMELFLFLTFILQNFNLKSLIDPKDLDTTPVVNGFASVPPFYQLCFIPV
Sequence of Cytochrome P450 2C9 (Homo sapiens) (P11712 whole entry, looked up): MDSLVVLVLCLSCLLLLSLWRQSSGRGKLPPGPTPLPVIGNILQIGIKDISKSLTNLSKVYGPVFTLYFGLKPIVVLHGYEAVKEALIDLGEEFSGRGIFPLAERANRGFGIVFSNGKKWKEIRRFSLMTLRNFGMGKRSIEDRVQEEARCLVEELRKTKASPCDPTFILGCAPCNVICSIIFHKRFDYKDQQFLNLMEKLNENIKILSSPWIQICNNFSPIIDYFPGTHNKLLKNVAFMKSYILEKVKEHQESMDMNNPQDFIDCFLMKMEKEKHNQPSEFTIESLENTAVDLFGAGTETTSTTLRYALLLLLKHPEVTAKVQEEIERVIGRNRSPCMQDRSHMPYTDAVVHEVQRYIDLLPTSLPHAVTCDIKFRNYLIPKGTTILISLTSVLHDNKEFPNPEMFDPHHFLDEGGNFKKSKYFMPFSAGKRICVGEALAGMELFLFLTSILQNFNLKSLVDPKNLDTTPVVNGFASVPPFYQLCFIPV
Sequence of Nuclear receptor subfamily 1 group I member 2 (Rattus norvegicus) (Q9R1A7 whole entry, looked up): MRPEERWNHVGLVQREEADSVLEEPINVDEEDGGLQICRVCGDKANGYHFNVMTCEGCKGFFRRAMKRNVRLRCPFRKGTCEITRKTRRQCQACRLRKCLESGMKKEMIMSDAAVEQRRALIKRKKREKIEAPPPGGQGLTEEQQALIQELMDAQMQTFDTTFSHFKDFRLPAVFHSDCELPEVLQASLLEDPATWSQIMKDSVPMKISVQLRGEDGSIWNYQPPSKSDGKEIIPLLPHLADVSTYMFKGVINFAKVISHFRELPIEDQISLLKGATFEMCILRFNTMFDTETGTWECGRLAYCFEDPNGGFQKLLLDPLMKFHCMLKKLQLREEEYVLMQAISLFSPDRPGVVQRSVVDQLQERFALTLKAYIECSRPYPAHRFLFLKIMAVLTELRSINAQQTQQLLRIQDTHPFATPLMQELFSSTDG

Regarding `Cc1ccc(C)c(S(=O)(=O)O)c1`, the Potency result in [1], in [2], in assay [3], in assay [4], in assay [5] and in assay [6] was “inactive” each time. Also, the Potency result in assay [8], in [9], in assay [10], in assay [11] and in assay [12] was “inactive” in each case. The Potency in assay [7] was 64.4 µM (active) and inactive.

As for `CC(COCC(C)OC(=O)c1ccccc1)OC(=O)c1ccccc1` (configuration not stated), the Potency result in [1], in [2], in [3], in assay [4], in assay [5] and in [6] was “inactive” throughout. Besides, the Potency result in assay [7] and in [12] was “inactive” throughout. In addition, the Potency in [8] was 19.9 µM (active) and 11.2 µM (active); in assay [9] it was 6.28 µM (active) and 5.64 µM (active); in [10], 9.95 µM (active) and 6.33 µM (active).

For the molecule `CC(O)CNCC(C)O` (configuration not stated), the Potency entry in [1], in assay [2], in assay [3], in assay [4], in assay [5] and in [7] was “inactive” each time. Besides, the Potency entry in [10] and in [11] was “inactive” each time. The Potency is 61.5 µM (active) and inactive in [6]; 20.1 µM (active) and 71 µM (active) in assay [8]; 35.8 µM (active) and inactive in assay [9]; 31.9 µM (active) and inactive in assay [12].

For the molecule `Nc1cccc(C(F)(F)F)c1`, the Potency entry in [1], in assay [2], in assay [3], in assay [4], in assay [5] and in [6] was “inactive” throughout. In addition, the Potency entry in assay [7], in assay [8], in assay [9], in assay [10], in assay [11] and in assay [12] was “inactive” each time.

With `CCCCCNCCCCC`, the Potency result in [1], in assay [2], in assay [3], in assay [4], in assay [5] and in assay [6] was “inactive” in each case. Also, the Potency entry in [8], in [9], in assay [10], in assay [11] and in assay [12] was “inactive” throughout. Besides, the Potency in assay [7] was 36.4 µM (active).

Turning to `COc1c(Cl)ccc(Cl)c1C(=O)O`, the Potency result in assay [1], in [2], in assay [3], in [4], in assay [5] and in [6] was “inactive” throughout. Also, the Potency entry in [7], in [8], in assay [10], in assay [11] and in assay [12] was “inactive” each time. In assay [9], the Potency is 39.9 µM (active).

Consider `O=C1C(N(CO)C(=O)NCO)N(CO)C(=O)N1CO` (configuration not stated), for which the Potency result in assay [1], in assay [2], in [3], in [4], in assay [5] and in assay [6] was “inactive” in each case. Also, the Potency entry in assay [7], in assay [8], in assay [9], in [10], in assay [11] and in assay [12] was “inactive” throughout.

Consider `O=[N+]([O-])c1ccccc1C(F)(F)F`, for which the Potency entry in [1], in assay [2], in assay [3], in assay [4], in assay [5] and in assay [6] was “inactive” in each case. The Potency entry in [7], in [9], in assay [10], in assay [11] and in [12] was “inactive” throughout. For the same molecule, the Potency in [8] is 6.95 µM (active) and inactive.

As to `CC/C(C)=N/O`, the Potency result in [1], in assay [2], in assay [3], in [4], in assay [5] and in [6] was “inactive” in each case. Moreover, the Potency entry in assay [7], in assay [8], in assay [9], in assay [10], in assay [11] and in [12] was “inactive” each time.

In the case of `Brc1ccc(Oc2ccc(Br)cc2)cc1`, the Potency result in assay [1], in assay [2], in assay [3], in [4], in assay [5] and in [6] was “inactive” throughout. The Potency result in assay [7] and in assay [12] was “inactive” throughout. Also, the Potency in [8] was 12.6 µM (active) and 5.03 µM (active); in [9], 35.6 µM (active); in assay [10] it was 22.5 µM (active) and 20 µM (active).

Turning to `NCCNCCNCCN`, the Potency result in assay [1], in [2], in [3], in assay [4], in assay [5] and in [11] was “inactive” in each case. Moreover, the max activation in [13] is -2.83% (inactive).

For the molecule `CC(=O)OC[C@H]1O[C@@](COC(C)=O)(O[C@H]2O[C@H](COC(C)=O)[C@@H](OC(C)=O)[C@H](OC(C)=O)[C@H]2OC(C)=O)[C@@H](OC(C)=O)[C@@H]1OC(C)=O`, the Potency entry in assay [1], in assay [2], in assay [3], in [4], in [5] and in assay [6] was “inactive” throughout. The Potency result in [14], in [7], in [8], in assay [10] and in [11] was “inactive” in each case. The max activation in [13] is -1.94% (inactive). The call in assay [15] was inactive.

Regarding `N#CCC(=O)O`, the Potency entry in assay [1], in assay [2], in assay [3], in assay [4], in assay [5] and in [7] was “inactive” in each case. Moreover, the Potency result in assay [8], in assay [9], in assay [10], in assay [11] and in assay [12] was “inactive” in each case.

Regarding `C1CCCNCC1`, the Potency entry in assay [1], in assay [2], in assay [3], in [4], in [5] and in assay [6] was “inactive” in each case. The Potency result in [7], in [8], in assay [9], in assay [10], in assay [11] and in assay [12] was “inactive” throughout.

On to `C[n+]1ccn(CCO)c1`, for which the Potency result in assay [1], in assay [2], in assay [3], in [4], in [5] and in assay [6] was “inactive” in each case. For the same molecule, the Potency entry in assay [7], in assay [8], in assay [9], in [10], in [11] and in assay [12] was “inactive” each time.

With `Cc1cc(C)c(O)c(C)c1`, the Potency result in [1], in assay [2], in assay [4], in assay [5], in assay [7] and in assay [11] was “inactive” throughout. For the same molecule, in assay [12], the Potency result is “inactive”. In addition, the Potency in assay [3] was 48.6 µM (active) and inactive; in [6] it was 30.6 µM (active) and inactive; in [8] it was 71 µM (active); in assay [9] it was 35.6 µM (active) and 79.6 µM (active); in assay [10] it was 35.6 µM (active) and 28.3 µM (active).

Consider `O=C(O)C1=NN(c2ccc(S(=O)(=O)O)cc2)C(=O)C1`, for which the Potency result in assay [1], in assay [2], in assay [3], in assay [4], in assay [5] and in assay [6] was “inactive” each time. In addition, the Potency result in assay [7], in assay [9], in [11] and in assay [12] was “inactive” throughout. For the same molecule, the Potency in assay [8] is 35.6 µM (active); in assay [10] it was 35.6 µM (active) and inactive.
